The structures appear in SMILES notation. Several values for one entry are separate records, joined by “and”; a condition that tells them apart may be missing. Identical values can stand only once.

The target of this assay is Glucose transporter (Leishmania mexicana) (UniProt O61059). The assay is described as follows: ST_JUDE_LEISH: Cytotoxicity at 2uM final concentration against transgenic Leishmania Mexicana promastigotes LmGT2 that are glucose transport deficient and complemented with the L. Mexicana glucose transporter 2. Activity is measured by DNA content using SYBR green in vitro. It counts as functional.
For `CC(C)CNCc1ccc(-c2ccc(CN(C(=O)NCCc3ccccc3)C3CCN(Cc4ccccc4)CC3)cc2)cc1`, the inhibition is 47.2%. In the case of `CC(=O)Nc1ccc(OCCCCCOc2ccc(NC(C)=O)cc2Cl)c(Cl)c1` it was 1.13%. With `COCc1nc(-c2ccccc2)nc(N2CCN(C(=O)NC(C)C)CC2)c1Cc1ccccc1F` the figure was 6.8%; with `CCCSc1nc2c(c(=O)n1CCc1ccccc1)C1(CCCC1)Cc1ccccc1-2`, 0.24%; with `N=c1c2nc(-c3c(F)cccc3Cl)[nH]c(=O)c2[nH]c(=O)n1-c1ccccc1`, 3.34%.

As for `COCCNCc1ccc(-c2ccc(CNC3CCN(Cc4ccccc4)CC3)cc2)cc1`, the inhibition was 5.2%. As for `CS(=O)(=O)Nc1ccc(OCCCCCCOc2ccc(NS(C)(=O)=O)cc2)cc1`, the inhibition amounted to 2.14%.

In the case of `COc1cc(NC(=O)/C=C/c2ccccc2OC(F)(F)F)cc(OCCN2CCN(CCN3CCOCC3)CC2)c1`, the inhibition stood at 2.34%.

`Cc1cc(Nc2ccc3ccccc3c2)n2ncnc2n1`: the inhibition is -1.18%.

In the case of `O=C(Nc1cccc(-c2cccc(-c3nc4ccccc4[nH]3)c2)c1)NC1CC1c1ccccc1` (stereo not given), the inhibition is 5.79% and 7.12%. With `CC(=O)Nc1ccc(OCCCCN(Cc2ccccc2C(F)(F)F)c2ccc(C#N)c(C(F)(F)F)c2)c(Cl)c1` the figure was 4.57%; with `CC(C)Nc1nc(NCCc2c[nH]cn2)nc(NCc2ccc(Cl)c(Cl)c2)n1`, -0.25%; with `O=C(/C=C/c1ccc(Cl)c(Cl)c1)NC1CCC(CN2CCC(c3c[nH]c4ccncc34)CC2)CC1` (stereo not given), 0.65%. In the case of `CNCCNCc1ccc(-c2ccc(-c3nc4cccc(C)c4[nH]3)s2)cc1` it was 3.92%. With `COc1ccc2c(c1)nc(CNC(=N)N)n2Cc1ccc(Cl)cc1` the figure was 1.85%; with `c1ccc(COc2ccc(Nc3ncnc4ccc(-c5ccc(CN6CCSCC6)o5)cc34)cc2)cc1`, 7.66%. For `COc1ccc(Br)cc1/C=C/C(=O)Nc1cccc(C2CCN(C)CC2)c1`, the inhibition was found to be 4.16%. Regarding `O=c1ccc2ccc(F)c3c2n1CC3CN1CCC(NCc2ccc(-c3cccc(Cl)c3)nc2)CC1` (stereo not given), the inhibition was 14.9%.

On to `Cc1nc(N)nc(N)c1CCCOc1cccc(Cl)c1`, for which the inhibition was -0.98%. In the case of `Cc1nc2nc(N)nc(N)c2c(C)c1Cc1ccccc1Br` it was 6.78%.

As for `CN(Cc1ccccc1)C(=O)CCNS(=O)(=O)c1cc(Br)cnc1N`, the inhibition came out at 6.07%. Consider `Cc1nc(C)c(CC(=O)Nc2ccc(-c3cccc(-c4nc5cccc(C)c5[nH]4)c3)cc2)s1`, for which the inhibition turned out to be 4.14%. For `Oc1ccc(CCNc2nc(NCc3ccccc3-c3ccc(C(F)(F)F)cc3)nc(N3CCCNCC3)n2)cc1`, the inhibition is 2.83%.

`COc1cc2nc(NCCc3ccccc3)nc(NCc3ccc(C#N)cc3)c2cc1OC`: the inhibition came out at 2.83%. In the case of `Cc1[nH]cc(Br)c(=O)c1-c1ccc(Oc2ccccc2)cc1` it was 1.32%. In the case of `c1ccc(C(c2ccccc2)N2CCN(C(c3cccnc3)c3nnnn3C3CCCC3)CC2)cc1` (stereo not given) it was -1.23%; in that of `FC(F)(F)c1ccc2[nH]ccc(=NN=CC=Cc3ccccc3)c2c1`, 4.34%. With `CC1CCN(C(=O)[C@H](Cc2c[nH]c3ccccc23)NS(=O)(=O)c2ccc(Cl)cc2)CC1` the figure was 13.7%. Regarding `COc1ccc(NC(=O)/C=C/c2ccccc2Cl)cc1OCCN1CCC(N2CCCCC2)CC1`, the inhibition worked out at 7.17%. In the case of `CON=C1CCC(Cn2ccnc2)(c2ccc(Cl)cc2Cl)CC1` (stereo not given) it was 4.22%. Regarding `Cc1ccc(C(C)C)cc1CON1C(=N)N=C(N)NC1(C)C`, the inhibition stood at 10.9%. As for `O=c1ccc2ccc(F)c3c2n1CC3CN1CCC(NCc2cccc(-c3cccs3)c2)CC1` (stereo not given), the inhibition was -6.19%. With `CCc1ccc(CN(CCCOc2cccc(CC(=O)NCc3c[nH]cn3)c2)Cc2ccc(-n3ccnc3)cc2)cc1`, the inhibition came out at 3.08%. Consider `CC(C)Cn1c(Sc2ccc(C#N)c([N+](=O)[O-])c2)nnc1-c1ccccc1`, for which the inhibition is 3.76%.

On to `N=C(N)Nc1nc(-c2cccc(NC(=O)NCc3cccc4ccccc34)c2)cs1`, for which the inhibition is 0.66%.

Take `Cc1ccc(N2C(N)=NC(N)=NC2(C)C)cc1Cl`: the inhibition came out at 8.05%.

In the case of `O=C(Nc1ccc(C(F)(F)F)cc1)NC1CCN(c2ccnc3cc(Cl)ccc23)CC1`, the inhibition turned out to be 4.68%. Turning to `CN(c1ccc2c(c1)nc(NC(=O)C1(c3cc(F)ccc3F)CC1)n2C)c1ccnc(Nc2cccc(CS(C)(=O)=O)c2)n1`, the inhibition is -1.29%. In the case of `CCNc1cc(C(=O)N[C@@H](Cc2ccccc2)[C@H](O)CN[C@@H]2CCc3ccccc32)cc(N2CCCC2=O)c1` it was 2.15%; in that of `Cc1ccc(C(NC(=O)c2ccccc2)c2ccc3cccnc3c2O)cc1` (stereo not given), -0.04%.

In general, inhibition refers to the change of the read-out against control, counted positive when it falls.

The values above are taken from ChEMBL document CHEMBL3433997, “St. Jude Leishmania screening dataset” (2016).
